ChEMBL document CHEMBL3433997, “St. Jude Leishmania screening dataset” (2016)

Tests used:
Format in all cases: functional
[1] = molecular target: Solute carrier family 2, facilitated glucose transporter member 1 (Homo sapiens) (UniProt P11166); experiment: ST_JUDE_LEISH: Cytotoxicity at 2uM final concentration against transgenic Leishmania Mexicana promastigotes LmGLUT1 that are glucose transport deficient and complemented with the human glucose transporter GLUT1. Activity is measured by DNA content using SYBR green in vitro
[2] = molecular target: Hexose transporter 1 (Plasmodium falciparum) (UniProt O97467); experiment: ST_JUDE_LEISH: Cytotoxicity at 2uM final concentration against transgenic Leishmania Mexicana promastigotes LmPfHT that are glucose transport deficient and complemented with the Plasmodium falciparum hexose transporter. Activity is measured by DNA content using SYBR green in vitro
[3] = molecular target: Glucose transporter (Leishmania mexicana) (UniProt O61059); experiment: ST_JUDE_LEISH: Cytotoxicity at 2uM final concentration against transgenic Leishmania Mexicana promastigotes LmGT2 that are glucose transport deficient and complemented with the L. Mexicana glucose transporter 2. Activity is measured by DNA content using SYBR green in vitro

Solute carrier family 2, facilitated glucose transporter member 1 (Homo sapiens), sequence (P11166 whole entry): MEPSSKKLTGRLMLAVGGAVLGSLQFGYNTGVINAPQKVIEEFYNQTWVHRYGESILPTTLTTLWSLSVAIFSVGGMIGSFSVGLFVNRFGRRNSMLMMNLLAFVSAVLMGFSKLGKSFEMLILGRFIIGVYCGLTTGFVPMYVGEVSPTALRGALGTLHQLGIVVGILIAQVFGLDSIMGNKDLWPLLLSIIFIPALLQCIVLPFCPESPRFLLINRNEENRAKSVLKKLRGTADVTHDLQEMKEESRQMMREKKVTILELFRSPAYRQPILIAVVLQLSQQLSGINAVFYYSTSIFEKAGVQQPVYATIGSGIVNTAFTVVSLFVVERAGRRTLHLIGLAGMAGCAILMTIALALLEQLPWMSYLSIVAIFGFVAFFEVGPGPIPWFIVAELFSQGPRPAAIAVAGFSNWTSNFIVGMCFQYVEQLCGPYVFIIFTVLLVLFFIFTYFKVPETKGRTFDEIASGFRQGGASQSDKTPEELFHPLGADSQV

Row | Compound | inhibition [1] [%] | inhibition [2] [%] | inhibition [3] [%]
1 | O=C(c1ccc(-c2cccc(-c3nc4cc(F)ccc4[nH]3)c2)cc1)N1CCCCC1CN1CCC(O)C1 (stereo unspecified) | 4.71 | 4.55 | 3.96
2 | CCOC(=O)c1c(CN(CC)CC)n(-c2ccccc2)c2cc(Br)c(O)cc12 | 2.14 | 3.81 | 1.76
3 | Fc1ccc(CN2CCN(c3ncnc4cc(-c5ccccc5)sc34)CC2)cc1 | -1.67 | -1.81 | -1.83
4 | Cc1cc(N[C@@H](CC(C)C)C(=O)NCCOc2ccccc2)nc(NCCOc2ccccc2)n1 | 3.79 | 1.16 | 17.1
5 | COc1ccc(NC(=O)c2ccc3[nH]c(-c4ccc(Cl)cc4)cc3c2)cc1OCCN(C)C | 2.93 | 1.88 | 0.79
6 | CN1CCC(NCc2ccc(-c3ccc(S(=O)(=O)NCc4ccccc4)s3)cc2)CC1 | 6.58 | 6.78 | 4.55
7 | Cc1noc(C)c1-c1ccc2c(Nc3ccccc3C(C)(C)C)c(C(=O)NCc3ccc4c(c3)OCO4)cnc2c1 | -1.21 | 2.69 | -0.92
8 | CCC(Nc1noc(-c2c(-c3ccccc3)noc2C)n1)c1ccccc1 (stereo unspecified) | -1.15 | 2.18 | 1.54
9 | Cc1ccc(CN2CCCN(Cc3ccc(C(=O)Nc4ccc(Cl)cc4)cc3)CC2)s1 | 2.49 | 2.74 | 0.05
10 | COc1ccc(C=NN=c2cc(C)[nH]c3ccc(C)cc23)c2ccccc12 | 0.11 | 1.75 | -1.89
11 | O=C(CSc1nccn1C1CCCC1)Nc1cc(C(F)(F)F)ccc1Cl | 1.51 | 2.58 | 2
12 | c1cc(-c2ccc(CNCCc3ccncc3)cc2)cc(-c2nc3ccccc3[nH]2)c1 | 1.85 | 0.82 | 3.55
